Compounds with a hit are over-represented: about 2.4% of the library has one in this group of screens.
L929 necroptosis = blocks zVAD induced death of L929 cells. L929 zVAD necroptosis rescue, ATP luminescence, 24 h; with zVAD 60 µM. viability rescue, % at 10 µM. 220,000 tested, 0.38% active. AID 1377;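 active = activation, scaled between plate controls, above about 75%, limit read from the data; inactive = activation under that limit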
MCL1-BIM inh = disrupts human MCL1 binding to BIM-BH3 peptide; Q07820; GST-MCL1 / FITC-Bim-BH3 fluorescence polarization; inhibition, % at 10.9 µM; 320,000 tested, 0.68% active;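 active = inhibition above the mean inhibition of all tested compounds plus 3 SD, set per campaign, cut at about 40% in these data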;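 note: higher means more loss of mP so more displacement of Bim peptide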
Target sequence (Q07820 whole entry, looked up): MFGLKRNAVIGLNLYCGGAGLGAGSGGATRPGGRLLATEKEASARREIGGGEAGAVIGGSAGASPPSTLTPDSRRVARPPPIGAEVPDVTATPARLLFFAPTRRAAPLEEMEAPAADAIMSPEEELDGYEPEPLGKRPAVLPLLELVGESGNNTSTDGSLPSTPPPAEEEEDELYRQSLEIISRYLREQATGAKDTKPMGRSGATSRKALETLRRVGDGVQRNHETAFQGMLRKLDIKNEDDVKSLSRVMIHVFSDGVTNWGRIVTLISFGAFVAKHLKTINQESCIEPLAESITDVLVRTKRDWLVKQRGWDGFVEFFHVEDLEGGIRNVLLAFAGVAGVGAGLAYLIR
Mcl-1 Bim block = human Bim-Mcl-1 interaction inhibition. Q07820. Bead-based flow cytometry, Bim peptide-Mcl-1 binding. inhibition, % at 10 µM. 190,000 tested, 0.1% active. AID 1009; in the data active = inhibition above about 40%
Mcl1 Noxa PPI = Mcl-1/Noxa interaction inhibition. Q07820. TR-FRET Mcl-1/Noxa peptide binding, 2 h. 220,000 tested, 1.5% active. inhibition, % at 21.7 µM;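 active = compounds that cut the protein-peptide binding signal by more than 50% relative to plate controls in a single-dose test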;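 note: His-tagged Mcl-1 with rhodamine Noxa BH3 peptide and terbium anti-His antibody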
TNF death inh = inhibitors of TNF-alpha induced necroptosis in Jurkat FADD-/- cells; Jurkat FADD-/- TNF necroptosis rescue, ATP luminescence, 24 h; 0 = TNF only, 100 = no-TNF cells; activation (protection from cell death), % at 10 µM; 220,000 tested, 0.068% active;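 active = activation, meaning protection from cell death, of at least 50% relative to plate controls; inactive = activation below 50%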;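 note: necroptosis triggered by 40 ng/mL TNF-alpha added together with compound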
Mcl1 Bid PPI = disrupts binding of human Mcl-1 to Bid peptide | Q07820 | TR-FRET Mcl-1/Bid-Dy647 peptide binding, 1536-well | inhibition, % at 21.7 µM | 220,000 tested, 0.97% active | AID 1021;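 active = compounds that cut the binding signal by more than half at the single screening dose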;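 note: His-tagged Mcl-1 with europium anti-His antibody binding Bid BH3 peptide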
zVAD necrop conf = confirmed blocker of zVAD induced death in L929 cells; shares compounds with L929 necroptosis; L929 zVAD-induced necroptosis rescue, ATP luminescence, 24 h; activation (protection from necroptosis), % at 10 µM; 760 tested, 16% active; AID 463117;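 active = mean protection from necroptosis of at least 50% over duplicate tests; inactive = mean protection below 50%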
Numbers stand for hits; – = inactive; · = no result shown.

SMILES | L929 necroptosis | MCL1-BIM inh | Mcl-1 Bim block | Mcl1 Noxa PPI | TNF death inh | Mcl1 Bid PPI | zVAD necrop conf
CCOC(=O)c1c(C)oc2c1c(C=NCCC(=O)O)c(O)c1ccccc12 | – | – | – | – | – | – | ·
CNc1ncc(C(=O)c2ccc(Br)cc2)s1 | 83 | · | – | – | – | – | –
CC(C)Nc1nnc(SCC(=O)Nc2ccc3c(c2)C(=O)c2ccccc2C3=O)s1 | 81 | – | – | 78 | – | – | –
S=c1[nH]nc(-c2ccncc2)n1/N=C/c1cn(-c2ccccc2)nc1-c1ccccc1 | – | – | · | – | – | – | ·
O=C(NCCCN1CCCCC1)c1ccc2c(=O)n(CCc3ccccc3)c(=O)[nH]c2c1 | 80 | – | – | – | – | – | –
COc1ccc(N(C)C(=O)CN(C)S(=O)(=O)c2ccc3c(c2)c(=O)n(C)c(=O)n3C)c(OC)c1 | · | – | · | · | · | · | ·
CCN(c1ccc(OC)cc1)S(=O)(=O)c1nnc(NC(=O)c2ccc(C)cc2)s1 | · | – | · | · | · | · | ·
COc1ccc(CCC(=O)NCCS(=O)(=O)N2CCN(c3ccc(F)cc3)CC2)cc1 | · | – | · | · | · | · | ·
O=c1[nH]c2ccccc2nc1/C=C/c1ccc(O)cc1 | 81 | · | – | – | – | – | 82
CCN1CCN(CCCNC(=O)C2CCN(c3nnc(-n4c(C)ccc4C)s3)CC2)CC1 | · | – | · | · | · | · | ·
COc1cccc(CNC(=O)CN2C(=O)c3ccccc3S2(=O)=O)c1 | · | – | · | · | · | · | ·
CC(C)Nc1nnc(SCC(=O)Nc2sccc2C#N)s1 | · | – | · | · | · | · | ·
COc1ccc(-n2cnc3cc(NC(=O)c4ccco4)ccc32)cc1 | 83 | – | – | – | – | – | –
COc1cccc(C=O)c1OC(=O)N1CCOCC1 | · | – | · | · | · | · | ·
O=C(Nc1ccc2c(c1)OCO2)c1noc2c1CCCCC2 | 80 | – | – | – | – | – | –
Cc1nc2cc(NC(=O)NCc3ccc4c(c3)OCO4)ccc2o1 | – | – | – | – | – | – | ·
Cc1cc(N)n2ncc(-c3ccc(F)cc3)c2n1 | 79 | – | – | – | – | – | –
C=CCN1C(=O)C2(OCCCO2)c2cc(C)ccc21 | · | – | · | · | · | · | ·
CCCN1C(=O)/C(=C/c2ccc(C)s2)SC1=Nc1ccc(OC)cc1 | – | – | – | – | – | – | ·
CCCC(=O)Nc1nc2ccc(OCC)cc2s1 | – | – | – | – | – | – | ·
COc1cccc(CNC(=O)CN2C(=O)CCSc3ccc(S(=O)(=O)N4CCCC4)cc32)c1 | · | – | · | · | · | · | ·
CC(C)(C)c1ccc(-c2nc(C#N)c(NCc3cccnc3)o2)cc1 | 78 | – | – | – | – | – | –
Cc1cc(C(=O)N/N=C/c2ccc[nH]2)n[nH]1 | 89 | – | – | – | – | – | –
COc1cccc(N/N=C/c2cccc(Br)c2O)c1 | – | – | · | – | – | – | ·
CCc1ccc(NC(=O)CSc2nc3n[nH]c(C)c3c(=N)n2-c2cccc(OC)c2)cc1 | 91 | – | – | – | – | – | 56
SMILES | L929 necroptosis | MCL1-BIM inh | Mcl-1 Bim block | Mcl1 Noxa PPI | TNF death inh | Mcl1 Bid PPI | zVAD necrop conf
O=c1[nH]c2ccccc2nc1/C=C/c1ccc(F)cc1 | – | – | – | – | – | – | ·
O=c1c2c(nc3cc(-c4ccccc4Cl)[nH]n13)CCS2 | – | – | – | – | – | – | ·
CN(C)S(=O)(=O)c1ccc(NC(=O)c2cc3ccccc3o2)cc1 | 92 | – | – | – | – | – | –
O=C1NCC(O)=C1C=Nc1ccccc1O | 77 | – | · | – | – | – | –
COc1cc(/C=N/NC(=O)c2cc(-c3ccccc3Cl)nc3ccccc23)cc(OC)c1O | · | – | · | · | · | · | ·
CCOc1ccc(NC(=O)Nc2ccc3nsnc3c2)cc1 | 81 | – | – | – | – | – | –
O=c1[nH]c2ccccc2nc1/C=C/c1ccccc1 | 78 | – | – | – | – | – | –
COc1ccc(/C=N/Nc2nc3ccccc3o2)cc1O | 86 | – | – | – | – | – | –
Cc1ccnc(NC(=O)Nc2ccc3c(c2)OCO3)c1 | 85 | – | – | – | – | – | –
Cc1ccc(S(=O)(=O)Nc2cccc3ncccc23)s1 | 75 | – | – | – | – | – | –
